For 16 molecules, Potency, activity change, negative = inhibition and activity, negative = inhibition results are on record in PubChem BioAssay (NCATS).

Unmarked numbers belong to inactive results. Inconclusive results are not listed. Active and inactive are the calls of the source. Unless noted, calls follow the shape of the dose curve; as a rule, active = well fitted curve in either direction with a large enough effect (not every such curve was filed as active); inconclusive = small, poorly fitted or top-dose-only effect, or another doubt; inactive = flat fitted curve, though single readings scatter. A value given as a limit tells only on which side of the number the result lay.

The target in assay [1] is Lysosomal acid glucosylceramidase (Homo sapiens) (UniProt P04062). The assay is described as follows: Glucocerebrosidase-p2 (AID 348; in the data active = potency below about 10 µM; also: potency is read from the fitted curve at half-maximal effect). As to conditions: purified GBA, blue fluorogenic substrate, 40 min. Put shortly: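 Normal human glucocerebrosidase (0.2 nM) with blue fluorogenic substrate (80 uM final) in citrate/phosphate pH 5.9 with 10mM sodium taurocholate, 0.01% tween-20; 40 min RT, NaOH/glycine stop; fluorescence Ex 365/Em 440; AC50 from a titration from 0.6 nM upwards.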
Chain of Lysosomal acid glucosylceramidase (Homo sapiens) (P04062 whole entry, looked up): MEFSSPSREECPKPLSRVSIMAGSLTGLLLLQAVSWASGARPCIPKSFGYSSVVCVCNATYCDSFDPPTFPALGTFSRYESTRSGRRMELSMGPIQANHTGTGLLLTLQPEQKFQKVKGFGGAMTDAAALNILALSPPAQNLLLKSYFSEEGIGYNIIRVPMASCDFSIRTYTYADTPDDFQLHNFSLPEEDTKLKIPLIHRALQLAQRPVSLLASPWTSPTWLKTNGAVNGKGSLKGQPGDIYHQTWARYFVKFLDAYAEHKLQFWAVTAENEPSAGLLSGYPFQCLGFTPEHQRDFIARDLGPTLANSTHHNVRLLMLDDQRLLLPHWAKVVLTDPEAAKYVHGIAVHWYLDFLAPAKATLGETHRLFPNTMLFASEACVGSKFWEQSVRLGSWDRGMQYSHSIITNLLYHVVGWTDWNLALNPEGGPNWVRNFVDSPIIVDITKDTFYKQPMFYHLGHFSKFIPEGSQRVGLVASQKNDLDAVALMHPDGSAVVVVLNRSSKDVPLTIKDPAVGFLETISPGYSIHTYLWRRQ

The nature of assay [2]: AP1 Signaling Pathway (AID 357).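 Also: ME-180 reporter cells stimulated with EGF at its EC50 level; % is scaled to controls: 0 for no effect and ±100 for the full control effect.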 The note with it: ME-180 AP-1-bla reporter, EGF-induced, beta-lactamase ratio, 5 h; at 7.69 µM (top of the series) unless noted. The gist of the method:
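Read-out was the 460nm/530nm emission ratio (excitation 405nm) after CCF4 loading for 2.5 hours at room temperature. Cells carried an AP-1-driven beta-lactamase reporter, were stimulated with EC50 EGF plus compound for 5 hours, and AC50 values came from titrations.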

Assay [3] is described as follows: NFAT Signaling Pathway (AID 444).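 Also: carbachol stimulus at about its EC50 of 1 µM final; % is scaled to controls: 0 for no effect and ±100 for the full control effect.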 As to conditions: Jurkat NFAT-bla M1, carbachol, beta-lactamase ratio, 5 h; at 7.69 µM (top of the series) unless noted. The gist of the method:
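Jurkat cells with NFAT-driven β-lactamase reporter and co-expressed M1 receptor, stimulated with carbachol (final 1 uM, ~EC50), compound titration, 5 h at 37 °C. CCF4 loaded 1 h at RT; 460/530 nm ratio gave %activity and AC50.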

Assay [4] is described as follows: Stat Signaling Pathway (AID 446).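 Also: ME-180 cervical cancer cells given 40 pM IL-6 alongside compound; SIE-controlled beta-lactamase reporter measured as 460/530 nm FRET emission ratio; % is scaled to controls: 0 for no effect and ±100 for the full control effect.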 The note with it: ME-180 (cervical carcinoma) SIE beta-lactamase reporter, IL-6 stimulated, 5 h; at 7.69 µM (top of the series) unless noted. The gist of the method:
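Normalization used AC90 stimulation (300 pM IL-6) and AC90 inhibition (125 nM pan-JAK inhibitor at 40 pM IL-6). The underlying signal is SIE-driven beta-lactamase in ME-180 cells after 5 h IL-6 exposure with compound.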

Assay [5] addresses Glucocorticoid receptor (Homo sapiens) (UniProt P04150). As to the kind of experiment: GR-GFP Redistribution (AID 450;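 active = compounds whose dose series gives a full or clear partial fitted curve of increased nuclear translocation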; also: potency is read from the fitted curve at half-maximal effect). As to conditions: U2OS GR-GFP nuclear translocation, laser cytometry, 2 h.
For assay [6] the target is unchanged. As to the kind of experiment: GR-EFC Redistribution (AID 451; calls by dose curve; also: potency is read from the fitted curve at half-maximal effect). The note with it: CHO-K1 GR-EFC translocation, beta-gal luminescence, 2 h. Put shortly:
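CHO-K1 cells expressing nuclear EA and GR-ED fragments of b-gal; compounds titrated up to 46 uM final, 2 h at 37 C. GR nuclear translocation read as complemented b-gal luminescence after 1 h RT detection.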

Assay [7] has as its target Mitogen-activated protein kinase 10 (Mus musculus) (UniProt Q61831). The assay is described as follows: JNK3 AlphaScreen Assay (AID 530).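 Also: kinase came from lysate of stimulated human HepG2 cells; signal reports phosphorylation of biotinylated GST-cJun 1-79 at Ser73 with 10 µM ATP; % is scaled to controls: 0 for no effect and ±100 for the full control effect.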 As to conditions: JNK3 lysate, c-Jun phosphorylation; series mostly up to 11.4 µM. Put shortly:
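HepG2 lysate (IL-1b/TNFa pre-activated) + biotin-GST-cJun 1-79 + anti-pSer73 cJun; cpd titration, 15 min RT; ATP 10 uM start; Tris pH 7.6, MgCl2, DTT, vanadate; beads in EDTA buffer; AlphaScreen.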
(Alpha assays give light when donor and acceptor beads are brought close together.)

Assay [8] deals with 3',5'-cyclic-AMP phosphodiesterase 4B (Homo sapiens) (UniProt Q07343). As to the kind of experiment: qHTS Assay for Inhibitors of PDE-IV (AID 607; active = well fitted activation curve with a large enough effect in the main read-out, with a control signal flat, not every such curve was filed as active; also: % of control where 0% means no effect). The note with it: HEK293 ACTOne CNG channel cells, membrane potential fluorescence; series mostly up to 22.9 µM. The gist of the method:
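HEK293 ACTOne cells with CNG channel (1000/well), endogenous PDE4; membrane potential dye, compounds up to 22.9 uM final. Fluorescence Ex 535/Em 590; RO 20-1724 (100 uM final) as reference.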
On the technique in general: In qHTS, concentration-response curves come from the screen itself.

For assay [9], the target named is Cytochrome P450 2C9 (Homo sapiens) (UniProt P11712). The assay is described as follows: qHTS Assay for Inhibitors and Substrates of Cytochrome P450 2C9 (AID 883; active = well fitted curve in the direction sought with a large enough effect; an effect the other way counts as inactive or inconclusive; also: potency is read from the fitted curve at half-maximal effect; nearly all actives have a fitted effect of over 60% in size). The note with it: recombinant CYP2C9, luciferin-H luminescence, 60 min; series mostly up to 11.4 µM. The gist of the method: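 10nM CYP2C9 + 100uM Luciferin-H (=KM), 25mM KPO4; cpd 10 min 37C; NADPH regen, 60 min 37C; stop/detect with P450 Glo-Buffer 20 min; luminescence. Norm. to 57uM sulphaphenazole as full inhibition.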
Chain of Cytochrome P450 2C9 (Homo sapiens) (P11712 whole entry, looked up): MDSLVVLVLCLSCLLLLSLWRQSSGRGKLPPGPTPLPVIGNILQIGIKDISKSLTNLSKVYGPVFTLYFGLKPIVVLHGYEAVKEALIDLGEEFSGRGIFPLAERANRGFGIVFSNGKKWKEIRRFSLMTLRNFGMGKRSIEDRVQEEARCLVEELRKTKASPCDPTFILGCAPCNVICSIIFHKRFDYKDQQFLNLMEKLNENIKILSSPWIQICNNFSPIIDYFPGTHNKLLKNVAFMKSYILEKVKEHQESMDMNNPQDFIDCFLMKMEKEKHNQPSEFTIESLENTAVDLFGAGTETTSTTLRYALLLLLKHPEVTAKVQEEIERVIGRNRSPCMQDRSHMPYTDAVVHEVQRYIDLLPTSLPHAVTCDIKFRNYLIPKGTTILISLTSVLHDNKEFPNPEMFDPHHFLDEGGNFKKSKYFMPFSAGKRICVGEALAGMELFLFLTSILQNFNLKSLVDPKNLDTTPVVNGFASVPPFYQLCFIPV

Assay [10] concerns the target Cytochrome P450 3A4 (Homo sapiens) (UniProt P08684). The assay is described as follows: qHTS Assay for Inhibitors and Substrates of Cytochrome P450 3A4 (AID 884; active = well fitted curve in the direction sought with a large enough effect; an effect the other way counts as inactive or inconclusive; also: nearly all actives have a fitted effect of over 50% in size; also: potency is read from the fitted curve at half-maximal effect). As to conditions: recombinant CYP3A4, Luciferin-PPXE luminescence; series mostly up to 57.1 µM. The gist of the method: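 Luminescent readout of luciferin produced by CYP3A4 (20 nM) dealkylation of Luciferin-PPXE, 25 uM (its KM). NADPH-driven reaction ran 60 min at RT after 10 min compound preincubation; data scaled to 57 uM ketoconazole as 100% inhibition.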

For assay [11] the target is unchanged. The assay is described as follows: qHTS Assay for Activators of Cytochrome P450 3A4 (AID 885; active = well fitted curve in the direction sought with a large enough effect; an effect the other way counts as inactive or inconclusive; also: nearly all actives have a fitted effect of over 65% in size; also: potency is read from the fitted curve at half-maximal effect). The note with it: recombinant CYP3A4, Luciferin-PPXE luminescence, 60 min; series mostly up to 11.4 µM. Put shortly:
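Human CYP3A4 dealkylates Luciferin-PPXE to luciferin, which luciferase detection converts to light. Substrate was at its KM (25uM), buffer 200mM KPO4, reaction 60 min at RT.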

Assay [12] concerns the target Cytochrome P450 2C19 (Homo sapiens) (UniProt P33261). The assay is described as follows: qHTS Assay for Inhibitors and Substrates of Cytochrome P450 2C19 (AID 899; active = well fitted curve in the direction sought with a large enough effect; an effect the other way counts as inactive or inconclusive; also: potency is read from the fitted curve at half-maximal effect; nearly all actives have a fitted effect of over 60% in size). The note with it: recombinant CYP2C19, luciferin-H EGE luminescence; series mostly up to 11.4 µM. Put shortly: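 Luminescent read-out of luciferin formed from Luciferin-H EGE (10uM, equal to KM). Enzyme 5nM in 50mM KPO4; compound added, 10 min at 37C, then NADPH regenerating system for 60 min at 37C. Full inhibition defined by 57uM ketoconazole.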

Chain of Cytochrome P450 3A4 (Homo sapiens) (P08684 whole entry, looked up): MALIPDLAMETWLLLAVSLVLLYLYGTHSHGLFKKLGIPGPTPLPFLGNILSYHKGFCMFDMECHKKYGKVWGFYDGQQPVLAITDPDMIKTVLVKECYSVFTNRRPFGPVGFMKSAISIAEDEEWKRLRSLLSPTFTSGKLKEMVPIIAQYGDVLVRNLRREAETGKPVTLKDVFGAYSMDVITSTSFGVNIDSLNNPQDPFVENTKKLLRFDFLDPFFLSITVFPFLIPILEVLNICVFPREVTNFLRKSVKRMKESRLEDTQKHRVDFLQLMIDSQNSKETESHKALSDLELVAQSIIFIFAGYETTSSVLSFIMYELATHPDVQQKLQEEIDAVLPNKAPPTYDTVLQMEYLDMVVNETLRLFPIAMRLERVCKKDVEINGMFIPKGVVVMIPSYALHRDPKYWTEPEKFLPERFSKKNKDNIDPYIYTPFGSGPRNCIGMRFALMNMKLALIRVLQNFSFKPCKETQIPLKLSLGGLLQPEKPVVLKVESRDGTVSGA
Chain of Glucocorticoid receptor (Homo sapiens) (P04150 whole entry, looked up): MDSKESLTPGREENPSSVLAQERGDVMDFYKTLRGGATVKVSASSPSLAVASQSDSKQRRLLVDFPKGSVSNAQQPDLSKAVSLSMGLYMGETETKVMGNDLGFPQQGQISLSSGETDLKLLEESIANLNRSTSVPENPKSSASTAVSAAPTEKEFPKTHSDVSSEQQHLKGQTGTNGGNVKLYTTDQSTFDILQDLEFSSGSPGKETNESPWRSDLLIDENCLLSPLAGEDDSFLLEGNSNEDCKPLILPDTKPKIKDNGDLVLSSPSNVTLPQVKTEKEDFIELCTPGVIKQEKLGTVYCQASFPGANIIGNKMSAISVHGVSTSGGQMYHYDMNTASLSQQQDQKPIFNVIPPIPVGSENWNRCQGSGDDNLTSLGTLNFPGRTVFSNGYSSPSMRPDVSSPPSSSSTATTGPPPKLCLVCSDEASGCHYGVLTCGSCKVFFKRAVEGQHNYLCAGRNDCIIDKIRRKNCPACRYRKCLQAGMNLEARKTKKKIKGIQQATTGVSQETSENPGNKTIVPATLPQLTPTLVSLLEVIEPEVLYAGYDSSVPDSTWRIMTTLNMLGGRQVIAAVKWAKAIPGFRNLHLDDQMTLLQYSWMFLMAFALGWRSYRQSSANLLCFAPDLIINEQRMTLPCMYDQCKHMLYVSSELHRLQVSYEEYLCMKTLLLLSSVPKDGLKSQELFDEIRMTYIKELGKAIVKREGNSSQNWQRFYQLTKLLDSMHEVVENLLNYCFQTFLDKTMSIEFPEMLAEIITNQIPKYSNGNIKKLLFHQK
Chain of 3',5'-cyclic-AMP phosphodiesterase 4B (Homo sapiens) (Q07343 whole entry, looked up): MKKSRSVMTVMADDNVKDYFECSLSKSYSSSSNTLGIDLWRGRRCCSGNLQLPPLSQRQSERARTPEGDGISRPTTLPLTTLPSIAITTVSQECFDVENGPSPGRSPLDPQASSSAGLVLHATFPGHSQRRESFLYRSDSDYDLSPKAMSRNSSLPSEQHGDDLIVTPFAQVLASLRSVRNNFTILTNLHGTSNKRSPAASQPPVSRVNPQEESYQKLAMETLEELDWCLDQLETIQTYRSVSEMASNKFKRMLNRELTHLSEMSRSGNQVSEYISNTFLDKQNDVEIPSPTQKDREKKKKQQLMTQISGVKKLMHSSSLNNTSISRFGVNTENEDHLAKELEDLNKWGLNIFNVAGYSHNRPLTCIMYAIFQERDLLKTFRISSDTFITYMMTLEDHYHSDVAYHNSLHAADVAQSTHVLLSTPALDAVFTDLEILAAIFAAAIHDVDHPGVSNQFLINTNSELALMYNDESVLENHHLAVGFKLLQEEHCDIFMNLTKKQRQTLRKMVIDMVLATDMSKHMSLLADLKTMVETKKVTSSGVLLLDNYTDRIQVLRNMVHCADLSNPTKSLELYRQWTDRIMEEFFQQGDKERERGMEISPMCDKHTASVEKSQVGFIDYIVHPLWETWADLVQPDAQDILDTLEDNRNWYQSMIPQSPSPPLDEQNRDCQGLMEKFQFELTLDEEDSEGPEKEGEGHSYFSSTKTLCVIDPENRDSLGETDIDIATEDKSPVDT
Chain of Cytochrome P450 2C19 (Homo sapiens) (P33261 whole entry, looked up): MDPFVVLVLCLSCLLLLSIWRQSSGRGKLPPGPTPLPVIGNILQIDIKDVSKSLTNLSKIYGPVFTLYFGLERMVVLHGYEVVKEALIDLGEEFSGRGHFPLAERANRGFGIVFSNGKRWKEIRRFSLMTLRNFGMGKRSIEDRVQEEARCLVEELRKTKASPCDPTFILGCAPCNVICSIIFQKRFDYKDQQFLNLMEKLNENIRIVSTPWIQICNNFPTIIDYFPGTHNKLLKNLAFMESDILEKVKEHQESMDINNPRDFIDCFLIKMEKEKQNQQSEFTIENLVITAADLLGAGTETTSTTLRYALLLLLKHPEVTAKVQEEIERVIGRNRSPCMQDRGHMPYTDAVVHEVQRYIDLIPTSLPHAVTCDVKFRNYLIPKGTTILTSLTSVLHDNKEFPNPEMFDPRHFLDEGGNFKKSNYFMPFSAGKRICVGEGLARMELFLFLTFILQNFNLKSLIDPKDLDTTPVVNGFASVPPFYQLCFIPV

For `COc1ccc(Oc2ncc3nc(-c4ccccc4)c(=O)n(CCC#N)c3n2)cc1`, the figures for the Potency in [1], in assay [5] and in [6] were over 11.4 µM, over 9.22 µM and over 46 µM, respectively. Moreover, the activity change, negative = inhibition was -26.9% in assay [2] and -6.24% in assay [3]. In addition, in assay [4], the activity, negative = inhibition was -6.05%. Moreover, the Potency entry in assay [7] and in assay [8] was “inactive” each time.
Turning to `NS(=O)(=O)c1ccc(NC(=O)Nc2cccc3ccccc23)cc1`, the Potency in [1] is over 11.4 µM; in assay [5], over 46 µM; in assay [6] it was over 9.22 µM. For the same molecule, the activity change, negative = inhibition in assay [2] was -4.66%; in assay [3] it was 12.6%. In assay [4], the activity, negative = inhibition was -9.73%. In addition, the Potency result in assay [7] and in assay [8] was “inactive” in each case.
As to `O=C(O)CCC(=O)c1ccc[nH]1`, the Potency in assay [1] was over 11.4 µM; in assay [5], over 46 µM; in assay [6], over 9.22 µM. The activity change, negative = inhibition in assay [2] is -0.936%; in assay [3], 3.55%. Moreover, the activity, negative = inhibition in [4] is 3.5%. Further, the Potency result in [7] and in assay [8] was “inactive” throughout.
`Cc1cc(N2CCOCC2)nc2ccc(Cc3ccc4nc(N5CCOCC5)cc(C)c4c3)cc12`: the Potency in [1] was 6.83 µM (active); in assay [5], over 46 µM; in assay [6] it was over 9.22 µM; in assay [9] it was 3.98 µM (active); in [11], 3.16 µM (active). Besides, the activity change, negative = inhibition in assay [2] was -21.7%; in assay [3], -6.47%; in assay [10], 91.2% [at 11.4 µM]. Further, the activity, negative = inhibition in assay [4] was -14.5%. In addition, the Potency entry in assay [7] and in [8] was “inactive” in each case.
In the case of `CC1(C)[C@@H](CC(=O)O)CCC[C@@H]1CC(=O)O`, the values for the Potency in assay [1], in assay [5] and in assay [6] were over 11.4 µM, over 46 µM and over 9.22 µM, respectively. Also, the activity change, negative = inhibition in assay [2] is 2.47%; in [3] it was 5.58%. For the same molecule, the activity, negative = inhibition in assay [4] is 1.3%. The Potency entry in assay [7] and in [8] was “inactive” in each case.
Take `FC(F)(F)c1nc2nc(Cl)c(Cl)nc2n1CCCN1CCOCC1`: the Potency in assay [1] was over 11.4 µM; in assay [5] it was over 46 µM; in [6], over 9.22 µM; in [9], 2.51 µM (active). In addition, the values for the activity change, negative = inhibition in assay [2] and in assay [3] were 9.81% and -3.79%, respectively. Moreover, the activity, negative = inhibition in [4] is 2.08%. Besides, the Potency result in assay [7], in [8] and in assay [11] was “inactive” in each case.
For `COCCn1c(=O)c(-c2cc(F)cc(F)c2)nc2cnc(Oc3ccc(OC)cc3)nc21`, the Potency in assay [1] is over 11.4 µM; in assay [5], over 9.22 µM; in [6] it was over 46 µM; in [10], 3.16 µM (active). For the same molecule, the activity change, negative = inhibition in [2] is -11.1%; in assay [3] it was 0.515%. In [4], the activity, negative = inhibition was -2.08%. Besides, the Potency entry in [7], in assay [8] and in [11] was “inactive” in each case.
For `CC(=O)Nc1ccccc1C=C1c2ccccc2-c2ccccc21`, the Potency in assay [1] was over 11.4 µM; in [5], over 46 µM; in assay [6] it was over 9.22 µM. For the same molecule, the activity change, negative = inhibition in assay [2] was -4.76%; in assay [3], 18%. In addition, in [4], the activity, negative = inhibition is -16.5%. Further, the Potency entry in assay [7] and in assay [8] was “inactive” each time.
Turning to `C[C@H](CC(=O)O)C(C(=O)O)C(=O)O`, the Potency is over 11.4 µM in assay [1], over 46 µM in assay [5] and over 9.22 µM in assay [6]. For the same molecule, the activity change, negative = inhibition in assay [2] was -3.69%; in [3], -5.24%. For the same molecule, the activity, negative = inhibition in assay [4] is -3.1%. Moreover, the Potency result in assay [7] and in assay [8] was “inactive” each time.
For the molecule `O=C(O)c1cccc(S(=O)(=O)NCCO)c1`, the Potency in assay [1] was over 11.4 µM; in [5], over 46 µM; in [6], over 9.22 µM. For the same molecule, the activity change, negative = inhibition in assay [2] is 5.38%; in assay [3], 3.24%. Moreover, the activity, negative = inhibition in assay [4] is -2.13%. For the same molecule, the Potency entry in assay [7] and in assay [8] was “inactive” in each case.
Regarding `COc1cc(CN2CCCCC2)cc2cc(C(=O)O)c(=O)oc12`, the Potency in assay [1] is over 11.4 µM; in [5], over 46 µM; in assay [6] it was over 9.22 µM. The activity change, negative = inhibition in assay [2] was 17.3%; in [3], 15.7%. Also, the activity, negative = inhibition in [4] is -2.43%. For the same molecule, the Potency result in assay [7] and in assay [8] was “inactive” each time.
For `CN(C)CN1CSC(=S)N(CN(C)C)C1`, the Potency in assay [1] was over 11.4 µM; in [5], over 46 µM; in [6], over 9.22 µM; in assay [9], 3.16 µM (active); in [12] it was 3.16 µM (active). In addition, the activity change, negative = inhibition in assay [2] is -2.13%; in [3], 1.69%. Also, the activity, negative = inhibition in assay [4] is 0.0184%. For the same molecule, the Potency result in assay [7] and in [8] was “inactive” in each case.
Take `O=C(O)/C(Cc1cn[nH]n1)=N\O`: the Potency was over 11.4 µM in [1], over 46 µM in assay [5] and over 9.22 µM in assay [6]. The activity change, negative = inhibition is 16.4% in assay [2] and 0.206% in [3]. The activity, negative = inhibition in assay [4] was 1.63%. Besides, the Potency result in assay [7] and in [8] was “inactive” in each case.
As to `Cc1nc2ccccc2nc1N1CCCC1`, the Potency is over 11.4 µM in assay [1], over 46 µM in assay [5] and over 9.22 µM in assay [6]. Moreover, the activity change, negative = inhibition is 2.88% in [2] and 0.00129% in assay [3]. For the same molecule, the activity, negative = inhibition in [4] was 3.44%. For the same molecule, the Potency entry in [7] and in assay [8] was “inactive” each time.
Turning to `C[C@H](NCCN(C)C)[C@@H]1CCC2C3CCc4cc(O)ccc4[C@H]3CCC21C` (stereo not given in full), the figures for the Potency in assay [1], in assay [5] and in assay [6] were over 11.4 µM, over 46 µM and over 9.22 µM, respectively. In addition, the activity change, negative = inhibition in assay [2] was 3.21%; in assay [3], -1%. For the same molecule, the activity, negative = inhibition in assay [4] was -5.94%. Further, the Potency entry in assay [7] and in assay [8] was “inactive” in each case.
`O=S1(=O)CCN(c2ccccc2CC(c2c[nH]c3ccccc23)c2c[nH]c3ccccc23)CC1`: the Potency in [1] is over 11.4 µM; in assay [5], over 46 µM; in assay [6] it was over 9.22 µM; in assay [9], 3.16 µM (active); in [12] it was 3.16 µM (active). In addition, the activity change, negative = inhibition in assay [2] is -12.9%; in [3], -27.4%. For the same molecule, the activity, negative = inhibition in assay [4] is -20.7%. The Potency entry in assay [7], in [8] and in assay [11] was “inactive” throughout.
